Consider 91 compounds from PubChem BioAssay AID1645857 (Buhrlage Lab, Dana-Farber Cancer Institute and Novartis …, 2021).

In all, about 47,000 compounds went through this assay and about 1,400 (3%) were called active. Rule as the data show it: active = inhibition above about 30%; inactive = the rest. Many of the other results were omitted from the sample, so actives are more common in it than they were.

Chain of Ubiquitin carboxyl-terminal hydrolase 28 (Homo sapiens) (Q96RU2 whole entry, looked up): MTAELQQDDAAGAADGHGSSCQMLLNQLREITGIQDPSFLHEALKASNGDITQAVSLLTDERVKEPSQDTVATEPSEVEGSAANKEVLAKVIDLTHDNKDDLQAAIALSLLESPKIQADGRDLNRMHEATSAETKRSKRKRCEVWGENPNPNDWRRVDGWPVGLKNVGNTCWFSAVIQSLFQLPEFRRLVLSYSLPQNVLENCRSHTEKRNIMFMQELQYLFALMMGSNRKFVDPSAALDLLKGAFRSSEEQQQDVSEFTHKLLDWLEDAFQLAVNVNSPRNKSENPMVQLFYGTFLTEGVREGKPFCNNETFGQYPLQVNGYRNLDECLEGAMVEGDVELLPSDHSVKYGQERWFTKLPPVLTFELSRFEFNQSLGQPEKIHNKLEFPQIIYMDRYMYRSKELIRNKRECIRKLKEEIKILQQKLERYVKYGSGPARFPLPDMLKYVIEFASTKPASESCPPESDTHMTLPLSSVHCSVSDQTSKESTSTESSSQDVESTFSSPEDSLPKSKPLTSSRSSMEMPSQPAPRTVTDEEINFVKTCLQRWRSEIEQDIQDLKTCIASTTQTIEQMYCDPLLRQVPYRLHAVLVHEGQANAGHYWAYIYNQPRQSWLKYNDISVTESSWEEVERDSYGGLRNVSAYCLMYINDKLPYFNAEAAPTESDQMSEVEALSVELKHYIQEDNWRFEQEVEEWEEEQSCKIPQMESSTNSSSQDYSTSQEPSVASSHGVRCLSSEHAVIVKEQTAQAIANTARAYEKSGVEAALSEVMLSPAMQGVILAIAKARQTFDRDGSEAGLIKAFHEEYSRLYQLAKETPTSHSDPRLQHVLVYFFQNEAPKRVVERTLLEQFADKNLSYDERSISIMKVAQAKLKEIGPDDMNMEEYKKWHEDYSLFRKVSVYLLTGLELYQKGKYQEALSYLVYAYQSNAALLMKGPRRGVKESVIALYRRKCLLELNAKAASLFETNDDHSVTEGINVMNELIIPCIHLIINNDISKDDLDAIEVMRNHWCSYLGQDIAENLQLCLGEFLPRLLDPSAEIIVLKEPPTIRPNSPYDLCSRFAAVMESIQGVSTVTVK

The experiment addresses Ubiquitin carboxyl-terminal hydrolase 28 (Homo sapiens) (UniProt Q96RU2). The experiment can be described thus: blocks human USP28 ubiquitin-rhodamine cleavage (AID 1645857). To be noted: purified USP28, Ub-rhodamine cleavage fluorescence, 30 min; at 25 µM; hits give high values.
Consider `CC(=O)C[n+]1cc(-c2ccc(C)cc2)n2c1CCC2`, for which the inhibition was -0.406% (inactive).
Then `Cc1cccc(NC(=O)c2ccc(N3CCC(C)CC3)c([N+](=O)[O-])c2)c1C`, with -2.68% (inactive); and `CC(=O)c1ccc(N2CCN(CC(=O)c3c(N)n(Cc4ccccc4)c(=O)n(C)c3=O)CC2)cc1`, with -11.8% (inactive).
On to `COc1cc(-c2nnc(SCC(=O)Nc3ccc(Br)cc3)n2CCc2ccccc2)cc(OC)c1OC`, for which the inhibition is -5.36% (inactive).
Then `C=C1Nc2ccccc2C(=O)N1c1cccc(NC(=O)Cc2ccc(F)cc2)c1`, with 2.69% (inactive); and `Cc1ccc(S(=O)(=O)NCC(c2ccc3c(c2)CCN3C)N2CCCC2)c(C)c1` (stereo unspecified), with -0.036% (inactive).
The value for `Cc1cccc(C)c1NC(=O)c1nnn(-c2ccc3noc(-c4ccccc4)c3c2)c1C` was 8.24% (inactive).
On to `Cn1ccc(C(=O)NCc2cnc(C3CCCCO3)nc2)n1` (stereo unspecified), for which the inhibition was 6.1% (inactive).
With `CCOc1cccc(C(=O)N2CCC(c3nc4ccccc4o3)CC2)c1`, the inhibition was -7.65% (inactive).
The value for `COc1cccc(C(=O)N2CCCC2c2nc(-c3ccccc3)no2)c1` (stereo unspecified) was 1.43% (inactive).
Then `CCC(=O)Nc1ccccc1SCC(=O)N1c2ccccc2CC1C` (stereo unspecified), with 10.9% (inactive); and `CC(C)CN1C[C@@]23CN(C(=O)NCCc4ccc(F)cc4)C[C@@H](C[C@@H]2S1(=O)=O)O3`, with 32.3% (active).
For `N#Cc1cccc(CSc2ncnc(N)n2)c1`, the inhibition is 39.9% (active).
Turning to `O=C(c1ccccc1)N1CCC2(CC1)OCCCO2`, the inhibition is 4.41% (inactive).
In the case of `COc1cc(O)sc1C=Nc1ccc(Oc2ccccc2)cc1`, the inhibition was 40.7% (active).
For the compound `COc1ccc2c(c1)OC[C@@H](Cc1ccccc1)N(Cc1ccncc1)[C@H]2C`, the inhibition is 8.99% (inactive).
Regarding `O=C1COC2(CCN(c3ncccn3)CC2)CN1Cc1cccc(F)c1`, the inhibition is -14.6% (inactive).
Then `CNc1cccc(C2CN(C(=O)c3cnn4cccnc34)CCO2)n1` (stereo unspecified), with -3.02% (inactive).
Then `Cc1cc(C)n2c(SCC(=O)Nc3cc(C(C)(C)C)nn3-c3ccccc3)nnc2n1`, with 6.69% (inactive); and `Cc1ccc(NS(=O)(=O)c2cc3n(c2)CCN(C)C3=O)cc1`, with -5.99% (inactive); and `COc1ccc(CCNC(=O)c2ccccc2OCc2ccc(F)cc2)cc1`, with 10.8% (inactive).
Then `N#Cc1ccc(NC(=O)Nc2cccn(Cc3ccccc3F)c2=O)cc1`, with 86.6% (active); and `CCc1cccc(NC(=O)C2CCN(c3ccncc3)CC2)c1`, with 22% (inactive).
As to `O=C(Nc1ccc2c(c1)OCO2)N1CCCCCC1`, the inhibition is -1.57% (inactive).
The value for `CNc1nc2c(c(=O)n1C)CN(C(=O)Nc1ccccc1Oc1ccccc1)CC2` was 14.2% (inactive).
Then `COc1ccc(NC(=O)CC[C@@H]2NC(=O)N([C@@H](C)c3ccccc3)C2=O)cc1`, with 8.47% (inactive); and `O=S(=O)(c1ccc(Cl)cc1)N1CCc2nc[nH]c2C1`, with -11.8% (inactive); and `COc1cc(NC(=O)c2noc3c2CCc2sccc2-3)cc(OC)c1`, with 43.6% (active).
The value for `CC(=O)c1ccc(Cc2ncc(C(F)(F)F)cc2Cl)s1` was 61% (active).
Regarding `CC(Nc1nc2ccccc2nc1NS(=O)(=O)c1cc(Cl)ccc1Cl)c1ccccc1` (stereo unspecified), the inhibition is -235% (inactive).
For the compound `CC(C)(C)c1nn(-c2ccccc2)c2[nH]c(=O)c(CNCCc3ccccc3)cc12`, the inhibition was 20.3% (inactive).
The value for `COc1ccccc1NC(=O)C1=C(C)Nc2ncnn2C1c1ccc(C)o1` (stereo unspecified) was 1.41% (inactive).
The value for `C#CCOc1ccc2ccccc2c1CN1CCc2ccccc2C1` was 39.7% (active); that for `CC(C)=CCc1cc(O)ccc1O` was -0.0939% (inactive); that for `Clc1ccc(C2NC3=NCN(Cc4ccco4)CN3c3nc4ccccc4n32)cc1` (stereo unspecified) was 32.7% (active).
Then `O=C(NCc1ccc2c(c1)OCO2)c1cncc(NS(=O)(=O)c2ccc3c(c2)OCCO3)c1`, with 4.62% (inactive).
In the case of `CCCCCCSc1ncnc2c1sc1nc(-c3ccccc3)c3c(c12)CC(C)(C)OC3`, the inhibition is -0.572% (inactive).
Then `O=C(O)c1cc(-c2ccc(-c3ccccc3F)o2)nc2ccc(F)cc12`, with -179% (inactive); and `CCC(Cc1ccccc1)NS(=O)(=O)c1ccc2c(c1)NC(=O)CS2` (stereo unspecified), with 37.3% (active).
Take `N#CC1=C(N)Oc2nc[nH]c(=O)c2C1c1cccc(F)c1` (stereo unspecified): the inhibition is -2.3% (inactive).
Then `Cc1ccc(C)c(NC(=O)c2cn(C)cc3c(=O)n(-c4ccccc4)nc2-3)c1`, with 2.87% (inactive); and `CN1CCC(N(C)C(=O)c2ccc(Cl)c(S(=O)(=O)Nc3ccccc3C(=O)N(C)C3CCN(C)CC3)c2)CC1`, with -0.184% (inactive).
As for `COc1cc(Cn2cnc3c([nH]c4ccc(Br)cc43)c2=O)cc(OC)c1`, the inhibition is 43.8% (active).
Then `Cc1[nH]c(C(=O)N2CCCC(C(=O)NCc3cccnc3)C2)c(C)c1C` (stereo unspecified), with -6.57% (inactive); and `CCOc1ccc(NC(=S)Nc2ccc(Cc3ccncc3)cc2)cc1`, with 36.8% (active).
Then `CN(C)c1cccc(NC(=O)N2CC[C@@H]3[C@H]2C(=O)N(C)[C@@H](Cc2ccccc2)C(=O)N3C)c1`, with -0.0135% (inactive); and `CC(C)Cc1cc(-c2nn3c(-c4ccccc4Cl)nnc3s2)n[nH]1`, with 30.4% (active); and `O=C(CCc1nnc2ccc(N3CCOCC3)nn12)N1CCC(Cc2ccccc2)CC1`, with 3.03% (inactive).
Then `CCc1cc(=O)oc2cc(C)cc(OCC(=O)N3CCC4(O)CCCCC4C3)c12` (stereo unspecified), with -0.0724% (inactive); and `Cn1c(N2CCN(C(=O)c3cccc(Cl)c3)CC2)cc(=O)n(C)c1=O`, with -5.96% (inactive).
Regarding `COc1ccccc1CCNC(=O)CCc1c(C)c2ccc(O)c(C)c2oc1=O`, the inhibition is 2.41% (inactive).
Regarding `CCCCCCCCCCC(C)C1CC(=O)NC(C(C)O)C(=O)NC(C)C(=O)NC(C)C(=O)NC(CCC(N)=O)C(=O)NC(Cc2ccc(O)cc2)C(=O)NC(C(C)CC)C(=O)O1` (stereo unspecified), the inhibition is -4.03% (inactive).
Then `O=C(Nc1ccc2c(c1)OCO2)c1sc2cc(Cl)ccc2c1Cl`, with -10.3% (inactive); and `CCOC(=O)c1ccc(NC(=O)CSc2nnc(CNC(=O)c3ccc(OC)cc3)n2C)cc1`, with -5.59% (inactive); and `CN(c1ccccc1)c1nc(=O)n(CC(=O)Nc2ccc3c(c2)OCCO3)c2ccccc12`, with 41.9% (active).
The value for `CC1CCN(c2ccc(C(=O)NCc3ccc(F)cc3)cc2[N+](=O)[O-])CC1` was 0.654% (inactive).
The value for `CCc1ccc(NC(=O)N2C[C@H]3C[C@H]4[C@](C2)(CN(Cc2cccnc2)S4(=O)=O)O3)cc1` was 1.25% (inactive).
Turning to `O=C(c1ccc[nH]1)N1CCCn2c(nc(Cn3ccnc3)cc2=O)C1`, the inhibition is 12.3% (inactive).
Then `Cc1nc(SCC#N)c2oc3ccccc3c2n1`, with -1.32% (inactive); and `O=C(NCc1cccnc1)C1CCN(c2cnc(N3CCCCCC3)nc2)CC1`, with 60.9% (active); and `O=C(COC(=O)C1CCN(S(=O)(=O)c2c(Cl)cccc2Cl)CC1)Nc1ccc2c(c1)CCC2`, with 15.4% (inactive).
Then `COC(=O)c1cccnc1-n1c(=O)c2cccnc2n(CC(=O)Nc2ccc(C)c(F)c2)c1=O`, with -12.4% (inactive); and `Cc1cccc(-c2nnc(-c3cccc(S(=O)(=O)N4CCCC4)c3)o2)c1`, with 4.29% (inactive).
The value for `COc1ccccc1CNC(=O)c1nc(N2CCSCC2)c2cn(C)nc2n1` was 32.8% (active); that for `O=C(CC1CCCC1)N1CCCC(n2c(=O)[nH]c3cncnc32)C1` (stereo unspecified) was -14.3% (inactive); that for `CC(C)NC(=O)CN1C(=O)CC(C)Sc2ccc(S(=O)(=O)N3CCCCC3)cc21` (stereo unspecified) was 13.7% (inactive).
For `Cc1cc(C)n(CC2CCCCN2CC(=O)NC2(C#N)CCCC2)n1` (stereo unspecified), the inhibition was 0.626% (inactive).
The value for `Oc1cccc2nc3c(O)cccc3nc12` was 61.8% (active); that for `COc1ccc(OC)c(-n2c(CNC(=O)c3ccco3)nnc2SCC(=O)N2CCc3ccccc32)c1` was 0.00951% (inactive); that for `O=S(=O)(Nc1ccc(Cc2ccncc2)cc1)c1ccc2c(c1)OCCO2` was 9.83% (inactive).
Regarding `O[C@@H]1C[C@H]2CN(Cc3ccc(F)cc3)[C@H](Cc3ccccc3)CN2C1`, the inhibition was 2.96% (inactive).
The value for `COCCN1C(=O)CCc2cc(NS(=O)(=O)c3cc(C)cc(C)c3)ccc21` was -19.5% (inactive).
Then `Cc1c(Cl)cccc1NC(=O)C[n+]1cc(-c2ccc(Cl)cc2)n2c1CCC2`, with 10.7% (inactive); and `COc1ccccc1N1C(=O)c2ccccc2N2C(=O)c3ccccc3C12` (stereo unspecified), with 6.01% (inactive).
Then `NC(=O)c1c(NC(=O)/C=C/C(=O)O)sc2c1CCCCCC2`, with -7.88% (inactive); and `O=C(N[C@@H](Cc1ccccc1)C(=O)N1CCc2ccccc2C1)c1cccnc1`, with 5.48% (inactive).
Take `Cc1noc(-c2cccn(Cc3cc(F)ccc3F)c2=O)n1`: the inhibition was 29% (inactive).
On to `Cc1nc(-c2cccc(S(=O)(=O)NCc3ccc(Cl)cc3)c2)no1`, for which the inhibition is 15.5% (inactive).
Then `C=C(CCC(C(=O)O)[C@H]1[C@H](O)C[C@@]2(C)C3=C(CC[C@]12C)[C@@]1(C)CC[C@H](OC(C)=O)C(C)(C)[C@@H]1CC3)C(C)C` (stereo partly specified), with 3.27% (inactive); and `CC(C)c1cc(N2CCN(CCc3ccccc3)CC2)n2c(nc3ccccc32)c1C#N`, with -23.5% (inactive).
Then `CN1CC(=O)N(C2CCCNC2)Cc2c(NC3CCc4ccccc43)ncnc21` (stereo unspecified), with 90.6% (active); and `CCN(C(=O)CSc1nnc(-c2ccoc2C)o1)c1ccccc1`, with 6.53% (inactive); and `COc1ccc(-c2nc(-c3nnn(Cc4cccc(F)c4)c3C)no2)cc1`, with 19.7% (inactive).
On to `CC(C)(C)c1ccc(C(=O)Nc2cccc(-c3nc4ncccc4o3)c2)cc1`, for which the inhibition is 2.33% (inactive).
Then `COc1cccc(C2c3[nH]c4ccccc4c3C[C@@H]3C(=O)N(CCCn4ccnc4)CC(=O)N23)c1` (stereo partly specified), with -0.857% (inactive); and `Cc1nc2ccccc2n1CCNC(=O)c1ccccc1Cl`, with -3.71% (inactive).
The value for `COc1ccc(N(Cc2cc(=O)[nH]c3ccccc23)C(=O)c2ccc(Cl)cc2)cc1` was 9.24% (inactive); that for `CCCCOc1ccc(C(=O)Nc2ccc3c(c2)CCC(=O)N3CCC)cc1` was 84.6% (active); that for `CCc1nc2ccc(C(=O)Nc3nc(-c4ccc5c(c4)CCN5C(=O)c4ccc(C)cc4)c(C)s3)cc2nc1CC` was -7.6% (inactive).
The value for `O=C(NCc1ccccc1)c1noc2c1CCc1sccc1-2` was 0.0745% (inactive).
Turning to `COc1ccccc1-c1ccc2nnc(SCC(=O)Nc3ccc4c(c3)OCCO4)n2n1`, the inhibition was 3.38% (inactive).

Usually inhibition stands for the drop in the measured response relative to a control, in per cent.
